{"source": "ChEMBL document CHEMBL3988442", "about": "“University of Dundee, Small-Polar-MMV Screening Library” (2021)", "system": "Leishmania donovani", "assay": "Leishmania intramacrophage assay", "format": "functional, organism-based", "design": "scale not given: in the data most compounds retested in dose-response had high values", "note": "Among all 69,000 compounds or so, about 1,000 (1.4%) showed an effect of 50% or more. For the sample, strong results were picked, then their nearest neighbours and some compounds at random."}
{"smiles": "CC(NCc1ccccn1)c1cc2c(cc1Br)OCCO2", "note": "(centres undefined)", "values": [{"measurement": "Percent Effect", "setting": "30.3 µM, […]", "result": 16.93, "unit": "%"}]}
{"smiles": "CC(NCc1cccc2c1OCCO2)c1cc2c(cc1Br)OCCO2", "note": "(centres undefined)", "values": [{"measurement": "Percent Effect", "setting": "30.3 µM, […]", "result": 73.82, "unit": "%"}]}
{"smiles": "CC(NCc1ccncc1)c1cc2c(cc1Br)OCCO2", "note": "(centres undefined)", "values": [{"measurement": "Percent Effect", "setting": "30.3 µM, […]", "result": 16.23, "unit": "%"}]}
{"smiles": "O=C(NCCNc1ncccn1)N1CCN(c2nccs2)CC1", "values": [{"measurement": "Percent Effect", "setting": "30.3 µM, […]", "result": 13.95, "unit": "%"}]}
{"smiles": "CS(=O)(=O)Cc1cc(F)ccc1NCc1nnsc1Cl", "values": [{"measurement": "Percent Effect", "setting": "30.3 µM, […]", "result": -4.772, "unit": "%"}]}
{"smiles": "Cn1ccnc1CN1CCC2(CC1)COCCN(S(C)(=O)=O)C2.O=C(O)C(F)(F)F", "values": [{"measurement": "Percent Effect", "setting": "30.3 µM, […]", "result": 39.8, "unit": "%"}]}
{"smiles": "Cn1ccnc1CN1CCC2(COCCN(Cc3ccsc3)C2)C1", "note": "(centres undefined)", "values": [{"measurement": "Percent Effect", "setting": "30 µM, 30.03 µM", "result": 46.66, "unit": "%"}]}
{"smiles": "Cn1ccnc1CN1CCC2(CC1)COCCN(c1ncccn1)C2", "values": [{"measurement": "Percent Effect", "setting": "30.3 µM, […]", "result": 59.31, "unit": "%"}]}
{"smiles": "NCC(=O)N1CCC2(CC1)CN(C(=O)Cc1ccc(Cl)cc1)CCO2", "values": [{"measurement": "Percent Effect", "setting": "30.3 µM, […]", "result": -4.476, "unit": "%"}]}
{"smiles": "Cc1nccn1C1CCCN(C(=O)c2cccc(Cn3ccnc3)c2)C1", "note": "(centres undefined)", "values": [{"measurement": "Percent Effect", "setting": "30 µM", "result": 43.46, "unit": "%"}]}
{"smiles": "CCN(CCO)C[C@@H]1CN(C(=O)c2sc3ccccc3c2C)C[C@@H]1CO", "values": [{"measurement": "Percent Effect", "setting": "30.3 µM, […]", "result": -0.1561, "unit": "%"}]}
{"smiles": "CN(CC1CC1)C(=O)Cc1csc(-c2ncccn2)n1", "values": [{"measurement": "Percent Effect", "setting": "30.3 µM, […]", "result": 39.01, "unit": "%"}]}
{"smiles": "CN(CCC#N)C(=O)Cc1csc(-c2ncccn2)n1", "values": [{"measurement": "Percent Effect", "setting": "30.3 µM, […]", "result": 54.73, "unit": "%"}]}
{"smiles": "COc1ccc(-c2nc(CC(=O)N(C)CCC#N)cs2)cc1OC", "values": [{"measurement": "Percent Effect", "setting": "30.3 µM, […]", "result": 0.3942, "unit": "%"}]}
{"smiles": "COCC1CCCCN1C(=O)c1cc(-c2cccc(OC)c2)n[nH]1", "note": "(centres undefined)", "values": [{"measurement": "Percent Effect", "setting": "30.3 µM, […]", "result": -0.5575, "unit": "%"}]}
{"smiles": "COCC(=O)NCCc1nc(N(C)C)ncc1-c1ccncc1", "values": [{"measurement": "Percent Effect", "setting": "30.3 µM, […]", "result": 29.7, "unit": "%"}]}
{"smiles": "Cn1cc(C(=O)N2CC[C@@H]3[C@@H]2CCN3Cc2ccccc2)cn1.O=C(O)C(F)(F)F", "values": [{"measurement": "Percent Effect", "setting": "30.3 µM, […]", "result": 4.091, "unit": "%"}]}
{"smiles": "Cn1cc(C(=O)N2CC[C@@H]3[C@@H]2CCN3Cc2cccc(F)c2)cn1.O=C(O)C(F)(F)F", "values": [{"measurement": "Percent Effect", "setting": "30 µM, 30.03 µM", "result": 2.666, "unit": "%"}]}
{"smiles": "Cn1cc(CN2CC[C@@H]3[C@@H]2CCN3C(=O)c2cccc(F)c2)cn1.O=C(O)C(F)(F)F", "values": [{"measurement": "Percent Effect", "setting": "30.3 µM, […]", "result": 56.05, "unit": "%"}]}
{"smiles": "Cc1oncc1C(=O)N1CC[C@H]2CO[C@H](CN3CCCC3)[C@H]2C1", "values": [{"measurement": "Percent Effect", "setting": "30.3 µM, […]", "result": 5.899, "unit": "%"}]}
{"smiles": "COc1c(CNC2CCCOc3ccc(F)cc32)c(C)nn1C.Cl", "note": "(centres undefined)", "values": [{"measurement": "Percent Effect", "setting": "30.3 µM, […]", "result": 19.28, "unit": "%"}]}
{"smiles": "COc1c(CNC2CCc3c(F)cccc32)c(C)nn1C.Cl", "note": "(centres undefined)", "values": [{"measurement": "Percent Effect", "setting": "30 µM", "result": 34.02, "unit": "%"}]}
{"smiles": "COc1c(CNC2CCSc3ccc(F)cc32)c(C)nn1C.Cl", "note": "(centres undefined)", "values": [{"measurement": "Percent Effect", "setting": "30 µM, 30.03 µM", "result": 60.68, "unit": "%"}]}
{"smiles": "COc1c(CNC2CCOc3c(Cl)cccc32)c(C)nn1C.Cl", "note": "(centres undefined)", "values": [{"measurement": "Percent Effect", "setting": "30.3 µM, […]", "result": 30.91, "unit": "%"}]}
{"smiles": "COc1c(CNC2CCc3c(Cl)cccc32)c(C)nn1C.Cl", "note": "(centres undefined)", "values": [{"measurement": "Percent Effect", "setting": "30 µM, 30.03 µM", "result": 56.04, "unit": "%"}]}
{"smiles": "COc1c(CNC2CCc3cc(F)ccc32)c(C)nn1C.Cl", "note": "(centres undefined)", "values": [{"measurement": "Percent Effect", "setting": "30 µM, 30.03 µM", "result": 46.26, "unit": "%"}]}
{"smiles": "COc1ccc(F)c(CNC2CCCc3nc(N(C)C)ncc32)c1", "note": "(centres undefined)", "values": [{"measurement": "Percent Effect", "setting": "30.3 µM, […]", "result": 34.48, "unit": "%"}]}
{"smiles": "O=C(c1ccccc1)N1CC2(CCNC2)OCc2ccccc21", "note": "(centres undefined)", "values": [{"measurement": "Percent Effect", "setting": "30.3 µM, […]", "result": 23.45, "unit": "%"}]}
{"smiles": "O=C(C1CCCC1)N1CC2(CCNC2)OCc2ccccc21", "note": "(centres undefined)", "values": [{"measurement": "Percent Effect", "setting": "30.3 µM, […]", "result": 12.94, "unit": "%"}]}
{"smiles": "O=C(c1ccc(Cl)cc1)N1CC2(CCNC2)OCc2ccccc21", "note": "(centres undefined)", "values": [{"measurement": "Percent Effect", "setting": "30.3 µM, […]", "result": 67.31, "unit": "%"}]}
{"smiles": "Cc1noc(CSc2ccc(C(F)(F)F)cn2)n1", "values": [{"measurement": "Percent Effect", "setting": "30.3 µM, […]", "result": 27.73, "unit": "%"}]}
{"smiles": "CCCc1nc(C)c(C(=O)NCCn2ccnc2)s1", "values": [{"measurement": "Percent Effect", "setting": "30.3 µM, […]", "result": -7.791, "unit": "%"}]}
{"smiles": "Cl.Cl.Clc1cccc(C[C@@H]2NCCC[C@@H]2Nc2ccccc2)c1", "values": [{"measurement": "Percent Effect", "setting": "30.3 µM, […]", "result": 98.87, "unit": "%"}]}
{"smiles": "O=C(NCCc1cccc(Cl)c1)C1CCOCC1", "values": [{"measurement": "Percent Effect", "setting": "30.3 µM, […]", "result": -10.81, "unit": "%"}]}
{"smiles": "O=C(C[S+]([O-])Cc1cccc(Cl)c1)NC1CCCC1", "note": "(centres undefined)", "values": [{"measurement": "Percent Effect", "setting": "30.3 µM, […]", "result": 13.89, "unit": "%"}]}
{"smiles": "O=C(Cc1cccc(Cl)c1)N[C@@H]1CCNC[C@H]1O", "values": [{"measurement": "Percent Effect", "setting": "30 µM, 30.03 µM", "result": -4.847, "unit": "%"}]}
{"smiles": "Cl.Clc1cccc(N[C@H]2CCCN[C@H]2Cc2ccccc2)c1", "values": [{"measurement": "Percent Effect", "setting": "30.3 µM, […]", "result": 98.49, "unit": "%"}]}
{"smiles": "Cl.Cl.Clc1cccc(C[C@@H]2NCCC[C@@H]2Nc2cccc(Cl)c2)c1", "values": [{"measurement": "Percent Effect", "setting": "30.3 µM, […]", "result": 98, "unit": "%"}]}
{"smiles": "CCOc1ccc(Cl)cc1C1CCCN1.Cl", "note": "(centres undefined)", "values": [{"measurement": "Percent Effect", "setting": "30 µM, 30.03 µM", "result": 7.031, "unit": "%"}]}
{"smiles": "Cl.O=C(OCC1CCCN1)c1cccc(NC(=O)c2ccco2)c1", "note": "(centres undefined)", "values": [{"measurement": "Percent Effect", "setting": "30.3 µM, […]", "result": 19.64, "unit": "%"}]}
{"smiles": "O=C1NCCCc2[nH]c(Cc3cccc(Cl)c3)nc21", "values": [{"measurement": "Percent Effect", "setting": "30.3 µM, […]", "result": 16.75, "unit": "%"}]}
{"smiles": "CCn1cc2c(n1)C(COC)CN(Cc1ccccn1)C2", "note": "(centres undefined)", "values": [{"measurement": "Percent Effect", "setting": "30 µM, 30.03 µM", "result": -30.8, "unit": "%"}]}
{"smiles": "O=C(c1csc(-c2ncccn2)n1)N1CCN(C2CCCC2)CC1", "values": [{"measurement": "Percent Effect", "setting": "30.3 µM, […]", "result": 15.8, "unit": "%"}]}
{"smiles": "COc1cc(N2C[C@@H]3COC[C@]3(COc3ccccn3)C2)ncn1.O=C(O)C(F)(F)F.O=C(O)C(F)(F)F", "values": [{"measurement": "Percent Effect", "setting": "30.3 µM, […]", "result": 12.8, "unit": "%"}]}
{"smiles": "N#Cc1ccc(OC[C@]23COC[C@H]2CN(c2ncccn2)C3)nc1", "values": [{"measurement": "Percent Effect", "setting": "30.3 µM, […]", "result": -11.64, "unit": "%"}]}
{"smiles": "COc1cc(N2C[C@@H]3COC[C@]3(COc3ccc(C#N)cn3)C2)ncn1", "values": [{"measurement": "Percent Effect", "setting": "30 µM, 30.03 µM", "result": 56.85, "unit": "%"}]}
{"smiles": "Cc1csc(NC(=O)[C@@H]2C[C@H]3[C@H](CCN3S(C)(=O)=O)O2)n1", "values": [{"measurement": "Percent Effect", "setting": "30.3 µM, […]", "result": 37.69, "unit": "%"}]}
{"smiles": "CCOCCNc1nc(C2CCCC2)nc2c1cnn2C", "values": [{"measurement": "Percent Effect", "setting": "30 µM, 30.03 µM", "result": 33.9, "unit": "%"}]}
{"smiles": "Cn1ncc2c(NCCCOc3cccnc3)nc(C3CCCC3)nc21", "values": [{"measurement": "Percent Effect", "setting": "30.3 µM, […]", "result": 7.938, "unit": "%"}]}
